# According to PubChem BioAssay AID1076 (NMMLSC, 2008):
# The source made the active and inactive calls.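 Rule for the calls: active = cell event count below 40, meaning activity score above 60 where score is 100 minus count; inactive = the rest.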
# Experiment: cytotoxicity in LNCaP prostate cells – cell-based, cell event count, single point, cytotoxicity control for prostate differentiation activator project, confirmation (AID 1076);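 note: counts scatter-gated live cells after medium removal discards detached dead cells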
# Conditions: LNCaP cell loss, flow cytometry event count, 4 d, stronger effect = lower value
SMILES,cell event count (at 100 µM),"cell event count (event count, at 10 µM)"
COc1cc(C(=O)NCc2nnc(SCC(=O)NCc3ccccc3)o2)cc(OC)c1OC,104 (inactive),134
Nc1ccc(-c2nc3c(Cl)c(N)ccc3[nH]2)cc1,183 (inactive),206
Cc1cc(C)n2nc(SCC(=O)Nc3ccc(F)cc3)nc2n1,226 (inactive),343
Cc1cc(N2CCC(N(C)C3CCCC3)CC2)nc2cc(O)ccc12,26 (inactive),196
CN1CCN(CCCNC(=O)c2cc3c(-c4ccc(Cl)cc4)nn(C)c3s2)CC1,7 (inactive),146
COC(=O)c1ccccc1NC(=O)CN1CCC(n2nnc3cc(F)ccc32)CC1,174 (inactive),112
Cc1ccccc1-c1nc(CN2CCC(C(=O)NCC3CCCO3)CC2)c(C)o1 (configuration not stated),71 (inactive),139
COc1ccc(N2CCN(CCCNC(=O)CN3CCN(Cc4ccccc4C)C3=O)CC2)cc1,19 (inactive),87.5
c1ccc(N2CCN(c3nnc(Cc4cccnc4)c4ccccc34)CC2)nc1,40 (inactive),434
COc1ccc(N2CCN(CCCNC(=O)c3cc4sccc4n3C)CC2)cc1,161 (inactive),251
Cc1cccc(N2CCN(C(=O)CCNC(=O)Cn3ccc4ccccc4c3=O)CC2)c1C,8 (inactive),246
COc1ccc(N2CCN(CCCNC(=O)CCCn3c(=O)[nH]c4ccsc4c3=O)CC2)cc1,13 (active),25.5
Cc1ccc(C)c(N2CCN(C(=O)CCNC(=O)Cn3ccc4ccccc4c3=O)CC2)c1,76 (inactive),148
OCc1nc2ccccc2n1CCCOc1ccccc1,178 (inactive),156
Cc1ccnc(NC(=O)CCC(=O)N(CC(=O)NC2CCCCC2)c2cccc(C)c2C)c1,27 (inactive),66
CCc1ccc(-c2nc(CN3CCC(C(=O)NCCc4ccc(OC)c(OC)c4)CC3)c(C)o2)cc1,17 (inactive),204
C=CCn1c(=N)n(CC(O)COc2ccccc2OC)c2ccccc21 (configuration not stated),29 (inactive),94
CCc1ccc(-c2nc(CN3CCC(C(=O)NCCN(CC)c4ccccc4)CC3)c(C)o2)cc1,6 (inactive),150
Cc1noc(/C=C/c2ccco2)c1S(=O)(=O)N1CCC(C(=O)N2CCc3ccccc3C2)CC1,174 (inactive),197
CCOC(=O)C1=C(C)Nc2nc(SC)nn2C1c1ccc(C(=O)OC)cc1 (configuration not stated),326 (inactive),178
CCOc1ccc(-c2cc(C(=O)NCCCN3CCN(CC)CC3)c3ccccc3n2)cc1,39 (inactive),156

SMILES,cell event count (at 100 µM),"cell event count (event count, at 10 µM)"
Cc1oc(-c2cccc(Cl)c2)nc1CN1CCCC(C(=O)NCCCN2CCOCC2)C1 (configuration not stated),22 (inactive),220
COc1ccc(CCNC(=O)C2CCN(Cc3nc(-c4cccc(Cl)c4)oc3C)CC2)cc1OC,85 (inactive),338
CCn1c(=O)cc(SCC(=O)N2CCN(C3CCCCC3)CC2)c2ccccc21,6 (inactive),402
CN(CC(=O)Nc1ccc2c(c1)OCCO2)S(=O)(=O)c1cccc2cccnc12,95 (inactive),156
CCOC(=O)C1CCCN(C(=O)Cn2cccc2C(=O)c2ccccc2)C1 (configuration not stated),201 (inactive),166
CN1CCN(CC(=O)Nc2ccc(Cl)cc2Cl)CC1,117 (inactive),198
O=C(CN1CCC(n2nnc3cc(F)ccc32)CC1)Nc1ccc2c(c1)CCC2,210 (inactive),466
CCc1ccc(-c2nc(CN3CCC(C(=O)NCc4ccc(F)cc4)CC3)c(C)o2)cc1,1 (active),62.5
CCn1c(=O)cc(OCC(=O)O)c2ccccc21,22 (inactive),99.5
COc1ccc(N2CCN(CCCNC(=O)C3(S(=O)(=O)c4ccc(Cl)cc4)CC3)CC2)cc1,93 (inactive),136
Cn1nc(-c2ccc(Cl)cc2)c2cc(C(=O)NCCCN3CCCC3)sc21,19 (inactive),104
CCc1ccc(NC(=O)NCCN2CCc3ccccc3C2)cc1,6 (inactive),112
O=c1cc(N2CCc3ccccc3C2)[nH]c(=O)n1C1CCCCC1,143 (inactive),76.5
COc1ccc(Cc2nc(-c3ccc(-n4cccc4)cc3)no2)cc1OC,17 (active),28
Cc1nc2c3cnn(-c4ccccc4)c3ncn2n1,159 (inactive),145
Cc1ccc(OCC(O)Cn2c(=N)n(CCN3CCCCC3)c3ccccc32)cc1 (configuration not stated),13 (inactive),96
CCCCC(=O)NCCc1ccc(S(N)(=O)=O)cc1,238 (inactive),92.5
Cc1cc(=O)n2nc(N3CCCC3C(=O)NCc3ccccn3)sc2n1 (configuration not stated),101 (inactive),61
CCN1CCN(C(=O)C2CCN(Cc3nc(-c4cccc(Cl)c4)oc3C)CC2)CC1,12 (inactive),192
CCCCOC(=O)Nc1cc(C(=O)OC)ccc1C(=O)OC,143 (inactive),206
O=C(NCCCN1CCN(c2cccc(Cl)c2)CC1)c1nc(-c2ccncc2)no1,166 (inactive),462

SMILES,cell event count (at 100 µM),"cell event count (event count, at 10 µM)"
COc1ccc(OC)c(CNC(=O)CCNC(=O)Cn2ccc3ccccc3c2=O)c1,63 (inactive),73
COc1ccc(NC(=O)NCCCN2CCN(c3cc(C)ccc3C)CC2)cc1,1 (inactive),102
Cc1oc(-c2ccc(Cl)cc2)nc1CN1CCC(C(=O)NCc2cccnc2)CC1,20 (inactive),125
Cc1ccc(C)c(N2CCN(CCCNC(=O)Cn3cc4c(n3)CCCCC4)CC2)c1,3 (active),53.5
O=C(NCCCN1CCN(c2ccc(F)cc2)CC1)c1cccc(N2CCCC2=O)c1,206 (inactive),263
O=C(Cn1ccc2ccccc2c1=O)NCCC(=O)N1CCN(c2cccc(C(F)(F)F)c2)CC1,232 (inactive),258
Cc1cc(NC(=O)CSc2nnc(C3CC3)n2C)no1,198 (inactive),100
Cn1nc(-c2ccc(Cl)cc2)c2cc(C(=O)NCCCN3CCOCC3)sc21,33 (inactive),184
COC(=O)c1ccccc1S(=O)(=O)N(Cc1cc2cc3c(cc2[nH]c1=O)OCO3)C1CCCCC1,8 (inactive),103
c1cncc(-c2nc3ccccc3o2)c1,49 (inactive),89.5
CCOC(=O)N1CCN(C(=O)CCc2c(C)nc3c(c(C)nn3-c3ccc(C)c(C)c3)c2C)CC1,5 (inactive),222
Cc1oc(-c2ccc(Cl)cc2)nc1CN1CCC(C(=O)NCc2ccco2)CC1,178 (inactive),174
O=C(Nc1c(C(=O)N2CCOCC2)cnn1-c1ccccc1)c1ccco1,201 (inactive),124
CCN1CCCC1CNC(=O)C1CCN(Cc2nc(-c3cccc(Br)c3)oc2C)CC1 (configuration not stated),16 (inactive),78
COc1ccc(CCN2CCC(Nc3nc4ccccc4n3Cc3ccc(F)cc3)CC2)cc1,11 (inactive),728
CCN(CC)CCCNC(=O)c1cc2c(-c3ccc(Cl)cc3)nn(C)c2s1,13 (active),71.5
O=C(CSc1nc2c(c(=O)n1-c1ccc(F)cc1)SCC2)NCC1CCCO1 (configuration not stated),207 (inactive),132
CCn1c(=O)cc(SCC(=O)NCCCN2CCN(c3ccc(F)cc3)CC2)c2ccccc21,14 (inactive),241
CCn1c(=O)cc(SCC(=O)NCCN2CCN(Cc3ccccc3)CC2)c2ccccc21,228 (inactive),356
c1ccc(OCCCn2nnc(-c3cccnc3)n2)cc1,123 (inactive),126
Cn1c(=O)n(C)c2cc(CN3C(=O)OC(C)(C)C3(C)O)ccc21 (configuration not stated),211 (inactive),145

SMILES,cell event count (at 100 µM),"cell event count (event count, at 10 µM)"
COc1ccc2cc3cc(C(=O)Nc4ccccc4N4CCN(C)CC4)oc3nc2c1,41 (inactive),334
O=C(Cn1cnc2ccccc2c1=O)NCCC(=O)N1CCN(c2ccccc2)CC1,158 (inactive),190
COCCNC(=O)CC(NS(=O)(=O)c1ccc(NC(C)=O)cc1)C(C)C (configuration not stated),79 (inactive),62
COc1ccc(CCn2c(=N)c(C(=O)NCc3ccco3)cc3c(=O)n4ccccc4nc32)cc1,32 (inactive),225
Cc1oc(-c2ccccc2F)nc1CN1CCC(C(=O)NCc2ccco2)CC1,330 (inactive),278
Cc1ccc2c(c1)NC(=O)C(CC(=O)NCCCN1CCN(c3cc(C)ccc3C)CC1)O2 (configuration not stated),113 (inactive),152
Cc1oc(-c2ccc(Cl)cc2)nc1CN1CCCC(C(=O)NCc2ccco2)C1 (configuration not stated),27 (inactive),248
CCOC(=O)c1[nH]c(C)c(C(=O)NC2CCCCCC2)c1C,63 (inactive),112
O=C1CCCc2c1cc(C(=O)NC1CCSC1=O)c(=O)n2-c1ccccc1 (configuration not stated),253 (inactive),155
CCOc1ccc(-n2cc(C(=O)N3CCC(C)CC3)c3cc(OC)c(OC)cc3c2=O)cc1,202 (inactive),251
Cn1c(=O)cc(OCC(=O)NCCCN2CCN(c3ccccc3F)CC2)c2ccccc21,227 (inactive),401
CCN(CCNC(=O)C1CCN(Cc2nc(-c3ccc(Cl)cc3)oc2C)CC1)c1ccccc1,24 (inactive),391
CC(C)N1CCC2(CC1)N=C(c1ccc3c(c1)OCO3)CC(c1cc(Cl)ccc1O)N2 (configuration not stated),46 (inactive),43.5
Cc1cccc(-c2nc(CN3CCCC(C(=O)NC4CCC(C)CC4)C3)c(C)o2)c1 (configuration not stated),5 (inactive),138
COc1ccc(-n2nnnc2SCC(=O)c2ccc(O)c(O)c2)cc1,9 (inactive),205
COc1ccc(-c2coc3c(CN4CCCCC4)c(O)c(CN4CCCCC4)c(O)c3c2=O)cc1,7 (active),63
CN(CCNC(=O)C1CC(=O)N(c2ccc(F)c(Cl)c2)C1)Cc1ccccc1 (configuration not stated),79 (inactive),202
CCOc1ccccc1NC(=O)c1nc[nH]c1C(=O)Nc1ccccc1OCC,20 (inactive),248
